Screening data as filed in PubChem BioAssay.
Sampled rows, rich in hits. Any-hit rate of the full collection: about 1.2%.
B2AR arrestin = qHTS assay of beta-arrestin-biased ligands of beta2-adrenergic receptor; Beta-2 adrenergic receptor (Homo sapiens), P07550; beta-arrestin recruitment to beta2AR, cell-based reporter; Potency, µM (series often up to 46.1 µM), inactives show at the highest dose activation, actives largely listed as activators; 0.02% of 330,000 active; AID 492947, 2010;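 further: 0% = DMSO controls and full agonism = EC100 isoproterenol or metaproterenol; nearly all actives have a fitted effect of over 65% in size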
Target sequence (P07550 whole entry, looked up): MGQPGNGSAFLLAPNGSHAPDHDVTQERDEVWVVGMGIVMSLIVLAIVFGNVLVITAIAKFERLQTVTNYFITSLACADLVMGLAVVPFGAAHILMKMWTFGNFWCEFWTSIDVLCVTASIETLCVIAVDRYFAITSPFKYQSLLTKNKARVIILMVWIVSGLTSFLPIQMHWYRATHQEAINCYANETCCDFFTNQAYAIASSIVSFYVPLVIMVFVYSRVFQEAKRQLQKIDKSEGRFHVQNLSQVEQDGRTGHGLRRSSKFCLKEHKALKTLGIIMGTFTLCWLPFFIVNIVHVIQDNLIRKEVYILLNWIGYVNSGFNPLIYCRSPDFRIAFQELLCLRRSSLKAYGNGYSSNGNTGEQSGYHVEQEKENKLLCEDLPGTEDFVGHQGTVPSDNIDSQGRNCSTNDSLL
BRCA1 expr act = qHTS Assay to Identify Small Molecule Activators of BRCA1 Expression | MCF7-BRCA1-FFLuc reporter, luminescence, 48 h; response scale: scaled: vehicle 0%, 10 µM genistein 100% | Potency, µM (titrated, usually from 46.1 µM), for the others: at the top dose activation, actives largely listed as activators | 1.1% of 380,000 active | AID 624202, 2012; further: nearly all actives have a fitted effect of over 80% in size
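48 h compound treatment of MCF7-BRCA1-FFLuc cells (phenol-red free MEM, 37 °C), then 15 min with luciferase substrate and luminescence imaging.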
Mito fusion yeast = qHTS Assay for Small Molecule Inhibitors of Mitochondrial Division or Activators of Mitochondrial Fusion. S. cerevisiae fusion-defective mutant growth rescue, CellTiterGlo 48 h. Potency, µM (doses to about 46.1 µM), for inactives: at the highest dose growth rescue (activation), most hits filed as activators. 0.23% of 320,000 active; further: % of control where 0% means no effect; nearly all actives have a fitted effect of over 45% in size
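Compounds are tested for their ability to restore growth of mitochondrial fusion-defective yeast strains at non-permissive 37C in YPEG medium over 48 hours. Viability is quantified by luciferase luminescence.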
ERG-DNA inh = qHTS for Small Molecule Inhibitors of the ERG Ets/DNA interaction; AID 624246, 2012; fluorescence polarization, His-ERG Ets domain / labelled DNA; Transcriptional regulator ERG (Homo sapiens), P11308; 0.028% of 370,000 active; Potency, µM (series often up to 76.9 µM), without a hit: at the top dose FP activity, negative = inhibition, usual class: inhibitors; active means well fitted inhibition curve with a large enough effect in the polarisation, with a control signal flat; inconclusive means small, poorly fitted or top-dose-only effect, or effect the other way, or a change in a side signal; inactive means no such curve, though single readings can be large or run the other way; the % refers to the polarisation;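 further: polarization taken with two DNA probes labelled with fluorescein and Texas red; % of control where 0% means no effect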
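His-tagged ERG Ets domain (1 uM in the protein solution; 300mM KCl, 50mM Tris-HCl, 1mM EDTA, 1mM DTT, pH 7.5) received compound, then a probe mix of 5 nM fluorescein-DNA and 100nM Texas-615-DNA. Fluorescence polarization was read for both dyes.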
An asterisk follows results filed as active; ? = inconclusive; nt = no result shown; ! = a repeat was not active. Unless noted, the call rests on the fitted dose curve; in most records, active means well fitted curve in the direction sought with a large enough effect; inconclusive means small, poorly fitted or top-dose-only effect, or another doubt; inactive means no such curve, though single readings can be large; an effect the other way counts as inactive or inconclusive. Potency means the concentration at half of the fitted maximal effect.

SMILES	B2AR arrestin	BRCA1 expr act	Mito fusion yeast	ERG-DNA inh
CCCOC(=O)c1cccc(NC(=O)c2c(-c3ccccc3Cl)noc2C)c1	nt	nt	2.1%	-3.5%
CC(C)[C@H](NS(=O)(=O)c1ccccc1)C(=O)OCC(=O)Nc1ccccc1Sc1ccccc1	0.1%	-19.8%	22.4µM*	10.5%
Cc1cccc(C(=O)Nc2sc(C)c(-c3ccccc3)c2C#N)c1	-0.4%	?	25.5%	3.6%
Cc1ccc(-c2noc(-c3ccno3)n2)cc1	0.6%	8.91µM*	-5.8%	10.5%
O=C(Nc1ccc(Cl)cc1)Nc1ccc(Cl)c(Cl)c1	0.1%	-15.8%	-19.7%	23.0%
COc1cc(OC)cc(C(=O)NC(C(=O)Nc2ccc3c(c2)OCCO3)C(C)C)c1 (stereo not drawn)	-0.1%	50.3%	7.9%	6.1%
CCOC(=O)c1ccccc1NC(=O)NC(C)c1c(-n2cccc2)sc(C)c1C (stereo not drawn)	nt	nt	nt	0.0%
Cc1sc2ccccc2[n+]1CCCC[n+]1c(C)sc2ccccc21	nt	-10.2%	nt	nt
Cc1ccc(-c2nc(-c3cccnc3)no2)c(C)c1	-0.8%	6.31µM*	6.3%	-2.1%
c1ccn(-c2ccc(-c3ccn[nH]3)cc2)c1	-1.0%	5.01µM*	?	-5.3%
COc1ccc2cc(/C=N/O)c(Cl)nc2c1	0.0%	7.94µM*	3.7%	-3.6%
CCCN1CNc2c(c(=O)[nH]c(=S)n2CCc2cc(Cl)cc(Cl)c2)C1	nt	-10.0%	nt	nt
COc1ccc(/C=N\Nc2ccccn2)c(OC)c1	0.5%	?	-0.9%	-3.4%
CC1SCC(NC(=O)c2ccc(Cl)cc2)CS1 (stereo not drawn)	-0.3%	11.2µM*	-3.7%	-0.2%
COc1ccc(-n2ccn(CC(=O)NCCc3ccccc3)c(=O)c2=O)cc1OC	nt	nt	nt	-0.7%
Cc1ccc(C(=O)Nc2nccs2)s1	0.2%	11.2µM*	7.4%	14.9%
O=C(Nc1ccc(Nc2ccccc2)cc1)c1ccccc1	nt	3.55µM*	nt	-2.3%
CCN(CC)CCCNC(=O)CCC(=O)Nc1ccc2nc(N3CCCCC3)cc(C)c2c1	0.3%	11.2µM*	-8.1%	2.4%
CCCCCCOc1ccc(/C(N)=N/O)cc1	0.2%	7.08µM*	9.8%	5.0%
COc1ccc(S(=O)(=O)N2CCC(Oc3ccc(-n4cnnn4)cc3)CC2)cc1	nt	nt	nt	5.6%
CC(C)C(=O)Nc1ccccc1C(=O)OCC(=O)c1ccc2c(c1)OCCO2	0.6%	-0.9%	?	0.5%
CNc1cncc(-c2cccc(OC)c2F)n1	nt	11.2µM*	nt	nt
O=C(NCc1ccccc1Cl)C1CCCN(c2ncnc3onc(-c4ccc(F)cc4)c23)C1 (stereo not drawn)	nt	nt	nt	3.4%
Cc1cccc(C(=O)Nc2scc(-c3ccc(Br)cc3)c2C(=O)O)c1	nt	-11.7%	nt	0.6%
N/C(=N\O)c1ccc(N2CCN(c3ncccc3C(F)(F)F)CC2)nc1	0.0%	3.55µM*	-1.9%	10.6%
SMILES	B2AR arrestin	BRCA1 expr act	Mito fusion yeast	ERG-DNA inh
CC1C(=O)Nc2ccc(S(=O)(=O)NCc3ccc(N(C)C)cc3)cc2NC1=O (stereo not drawn)	nt	nt	nt	16.1%
O=C(CN1CCCC1)Nc1ccccc1Cl	0.3%	-0.3%	-5.8%	-1.8%
COc1ccc(CNc2nc(-c3ccco3)nn2S(=O)(=O)c2ccc3ccccc3c2)cc1OC	nt	nt	nt	0.1%
O=C(Cc1ccc(F)cc1)c1ccc(O)cc1O	0.9%	12.6µM*	9.9%	-0.3%
Cc1ccccc1N=C(NOCc1ccccc1)c1nonc1N	-1.4%	-34.0%	22.4µM*	-1.7%
Cc1sc(=NC(=O)c2ccco2)n(C)c1-c1ccc(Cl)cc1	-0.1%	6.31µM*	7.3%	nt
CCOc1ccc(NC(=O)CSc2nccn2C)cc1	0.2%	?	1.2%	-2.5%
Cc1ccc2[nH]c(SCC(=O)N3CCOCC3)nc2c1C	0.0%	8.91µM*	-2.8%	-1.9%
NC(=NCc1ccccc1)NC(=O)c1nc(Cl)c(N)nc1N	nt	-30.6%	7.7%	-2.8%
O=C(COc1ccccc1)c1ccccc1	nt	?	nt	0.4%
CCOc1ccc2nc(SCC(=O)N(C)C3CCS(=O)(=O)C3)[nH]c2c1 (stereo not drawn)	0.0%	4.2%	-1.1%	-4.4%
C=CCn1cccc(C(=O)Nc2ccc(C)c(C)c2)c1=O	0.3%	3.16µM*	22.1%	-1.0%
Cc1ccnc(Nc2nc(-c3ccc(O)cc3O)cs2)c1	0.4%	7.94µM*	-5.7%	8.0%
Cc1ccc(C(=O)Nc2ccc(C(F)(F)F)n(C)c2=O)cc1	0.0%	15.2%	-2.0%	-3.8%
CC(=O)c1cc(F)ccc1OCC(=O)Nc1ccc2c(c1)OCO2	-0.2%	1.26µM*	nt	7.8%
Cc1occc1C(=O)N/N=C/c1ccc(OCc2ccccc2)cc1	-0.2%	6.31µM*	8.3%	4.5%
O=C(Nc1ccc(N2CCCCCC2)cc1)c1ccc[nH]1	-0.7%	1.41µM*	26.7%	1.0%
COc1ccc(-c2csc(-c3cccnc3)n2)cc1C	-0.1%	12.6µM*	0.4%	-0.7%
O=C(COc1ccc(Cl)cc1)NCC(c1ccco1)S(=O)(=O)c1ccc(F)cc1 (stereo not drawn)	nt	nt	nt	-5.1%
O=C(Nc1nccs1)c1ccc(-c2ccccc2[N+](=O)[O-])o1	-0.4%	3.55µM*	-2.2%	0.0%
O=C1c2ccccc2S(=O)(=O)N1CC1CC(c2ccccc2)=NO1 (stereo not drawn)	-0.9%	11.2µM*	10.6%	-9.1%
Cc1c(C(=O)N2CCc3ccccc3C2)oc2ccc(Br)cc12	-0.1%	79.6%	?	10.5%
COc1ccc(-c2nnc(SCC(=O)c3cccs3)o2)cc1	0.2%	7.08µM*	-0.4%	0.0%
O=C(COc1ccccc1[N+](=O)[O-])Nc1ccc2c(c1)CCC2	0.0%	10µM*	7.6%	-9.7%
Fc1ccc(-c2nnc(-c3ccc(Cl)cc3)o2)cc1	0.1%	2µM*	-0.8%	2.1%
SMILES	B2AR arrestin	BRCA1 expr act	Mito fusion yeast	ERG-DNA inh
Cn1cc(S(=O)(=O)N2CCCC2)cc1C(=O)Nc1ccc(C(F)(F)F)cc1	nt	nt	nt	6.6%
O=C(O)CCc1ccc(-c2ccccc2)n1-c1ccc(C(=O)O)cc1	-0.2%	4.2%	2.3%	8.9%
Cc1ccc2c(=O)cc(C(=O)NCc3ccccc3)oc2c1C	-0.1%	-9.6%	12.6µM*	10.2%
COc1cc(SC)ccc1C(=O)N1CCC(Cc2ccccc2)CC1	nt	nt	20.6µM*	nt
CC(=O)N1CCc2cc(Br)cc(S(=O)(=O)CCC(=O)N3CCN(c4ccc(F)cc4)CC3)c21	nt	20.0%	nt	-0.6%
CC(C)CC(=O)Nc1ccc(S(=O)(=O)Nc2cc3c(cc2N2CCOCC2)n(C)c(=O)c(=O)n3C)cc1	nt	nt	nt	0.4%
Cc1ccc2nc(Nc3ccc(C)c(F)c3)c3nncn3c2c1	nt	nt	nt	-0.1%
Oc1ccc(/C=N/Nc2ccc(C(F)(F)F)cn2)cc1	0.1%	6.31µM*	0.2%	-7.9%
O=C(NC1CCCC1)c1cc2cc(Br)ccc2o1	0.0%	3.16µM*	0.6%	-1.9%
COc1cc2nc(N(C)C)nc(NC3CCN(C)CC3)c2cc1OC	nt	-54.7%	nt	nt
